Assays:
[1] = target: T1, Aspartate--tRNA(Asp/Asn) ligase (Mycobacterium tuberculosis (strain ATCC 25618 / H37Rv)) (UniProt P9WFW3); assay: Assay for Asp RNA synthetase-1 from Mycobacterium tuberculosis; type: functional; set-up: scale not given: direction of the effect not stated beside the values; conditions: 30 µM; note: in the data most compounds retested in dose-response had high values
T1 sequence (whole entry): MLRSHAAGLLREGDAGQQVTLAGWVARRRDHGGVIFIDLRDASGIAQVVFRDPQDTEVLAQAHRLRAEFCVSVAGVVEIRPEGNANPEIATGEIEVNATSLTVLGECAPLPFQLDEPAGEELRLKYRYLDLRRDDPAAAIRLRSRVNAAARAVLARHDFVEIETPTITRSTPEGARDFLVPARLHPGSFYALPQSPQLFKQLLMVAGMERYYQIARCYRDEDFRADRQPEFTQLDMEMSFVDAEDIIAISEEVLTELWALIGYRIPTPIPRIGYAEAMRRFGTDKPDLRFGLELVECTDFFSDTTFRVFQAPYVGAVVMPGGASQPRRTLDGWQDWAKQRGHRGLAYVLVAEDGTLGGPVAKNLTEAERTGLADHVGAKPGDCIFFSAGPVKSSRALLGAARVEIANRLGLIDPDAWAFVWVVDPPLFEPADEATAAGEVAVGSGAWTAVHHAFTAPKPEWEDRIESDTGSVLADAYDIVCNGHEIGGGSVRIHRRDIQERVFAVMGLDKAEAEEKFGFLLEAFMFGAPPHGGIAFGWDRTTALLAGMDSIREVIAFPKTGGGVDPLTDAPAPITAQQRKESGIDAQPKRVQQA

[2] = target: Shiga toxin 2 (Escherichia coli O157:H7) (UniProt P09385+P09386); assay: E. coli 0.157:H7 Shiga Toxin SOP - stx2 screening assay; type: functional; set-up: scale not given: direction of the effect not stated beside the values; conditions: 30 µM

Question: Which Percent Effect [1] does the source give for `O=C(NCc1cccnc1)C1CC(=O)N(CC2CC2)C1` (configuration not stated) here?
Answer: -3.29%

Question: What about the Percent Effect [2] of the same compound?
Answer: -8.28%

Question: What does the source list for `Cc1[nH]c(=O)[nH]c(=O)c1CN1CCCC(CCc2ccccc2)C1` (configuration not stated)?
Answer: Percent Effect [1]: -0.814%; Percent Effect [2]: -2.29%

Question: With `O=C(c1cccc2c1OCO2)N1CCCC1Cn1cccn1` (configuration not stated) as the compound, how does the Percent Effect [1] read?
Answer: 3.69%

Question: And the Percent Effect [2]?
Answer: 29.5%

Question: For `CCc1ncc2c(n1)CN(Cc1nc(C)c(C)o1)CC2`, which Percent Effect [1] is on record?
Answer: 0.259%

Question: What about the Percent Effect [2] of the same compound?
Answer: -23.6%

Question: What does the source list for `CN(Cc1cnn(C)c1)C(=O)c1ccc(=O)n(C)n1`?
Answer: Percent Effect [1]: -3.08%; Percent Effect [2]: -8.81%

Question: `O=C(Cc1ccc(O)c(Cl)c1)N1CCCCC1CCn1cccn1` (configuration not stated) was tested. Which Percent Effect [1] did it give?
Answer: -0.725%

Question: And the Percent Effect [2]?
Answer: -11.4%

Question: Which Percent Effect [1] does the source give for `COCC(c1cccc(C(F)(F)F)c1)N(C)C(=O)c1cc(C)n[nH]1` (configuration not stated) here?
Answer: 1.86%

Question: And the Percent Effect [2]?
Answer: 24.9%

Question: With `CCn1cnnc1CNC(=O)N(C)Cc1ccc(F)c(F)c1` as the compound, how does the Percent Effect [1] read?
Answer: -2.12%

Question: What about the Percent Effect [2] of the same compound?
Answer: 18.2%

Question: With `Cc1n[nH]c(=O)c2c(NC(=O)CN3CCCC(C(F)(F)F)C3)oc(C)c12` (configuration not stated) as the compound, how does the Percent Effect [1] read?
Answer: -2.66%

Question: And the Percent Effect [2]?
Answer: -52.6%

Question: `CCN(CC)c1ccc(C(=O)N(C)Cc2c(C)noc2C)cn1` was tested. Which Percent Effect [1] did it give?
Answer: 3.51%

Question: And the Percent Effect [2]?
Answer: 32.5%

Question: For `CCS(=O)(=O)c1ccccc1C(=O)NCc1ccnc(N(C)C)c1`, which Percent Effect [1] is on record?
Answer: -3.31%

Question: And the Percent Effect [2]?
Answer: -44.7%

Question: How did the Percent Effect [1] turn out when `O=C(NCCN1CCC(c2cccs2)CC1)Nc1cccs1` was run?
Answer: -7.93%

Question: And the Percent Effect [2]?
Answer: -125%

Question: Which Percent Effect [1] does the source give for `COc1ccc(C(O)CNC(=O)Nc2cc(C)nn2C)cc1` (configuration not stated) here?
Answer: -1.41%

Question: What about the Percent Effect [2] of the same compound?
Answer: 26.8%

Question: With `c1ccc(Cn2cncn2)c(CNCC2CNc3ccnn3C2)c1` (configuration not stated) as the compound, how does the Percent Effect [1] read?
Answer: 0.425%

Question: What about the Percent Effect [2] of the same compound?
Answer: -35.2%

Question: For `COc1ccc(CNCC2CC2)cc1F`, which Percent Effect [1] is on record?
Answer: 2.55%

Question: What about the Percent Effect [2] of the same compound?
Answer: 28.8%

Question: What does the source list for `CC(C)S(=O)(=O)NCC1CCCN(C(=O)c2ccc3c(c2)CCC3)C1` (configuration not stated)?
Answer: Percent Effect [1]: 6.5%; Percent Effect [2]: 1.33%

Question: For `CCN(CC)C(C(=O)NCc1ccc(N2CCCC2)nc1)C(C)C` (configuration not stated), which Percent Effect [1] is on record?
Answer: -8.76%

Question: What about the Percent Effect [2] of the same compound?
Answer: 9.3%

Question: What does the source list for `CCN(C)c1ncnc2c1CCN(C(=O)N1CCCC1)CC2`?
Answer: Percent Effect [1]: 9%; Percent Effect [2]: -30.9%

Question: Which Percent Effect [1] does the source give for `Cc1noc(C2CCC3(CCN(C(=O)c4c(C)noc4C)CC3)O2)n1` (configuration not stated) here?
Answer: -3.06%

Question: And the Percent Effect [2]?
Answer: 16.1%

Question: Which Percent Effect [1] does the source give for `COCCc1noc(CNC2CCCN(c3cccnn3)C2)n1` (configuration not stated) here?
Answer: -0.981%

Question: What about the Percent Effect [2] of the same compound?
Answer: -59%

Question: How did the Percent Effect [1] turn out when `CCN(CC1CCOC1)C(=O)c1ccccc1NS(=O)(=O)CC` (configuration not stated) was run?
Answer: -4.47%

Question: And the Percent Effect [2]?
Answer: 33.3%

Question: Which results are given for `Cc1cnn(CC2CCCN2CC(=O)Nc2cc(C(C)(C)C)no2)c1` (configuration not stated)?
Answer: Percent Effect [1]: 0.278%; Percent Effect [2]: -37.5%

Question: Which results are given for `CN(C)S(=O)(=O)N1CCC[C@]2(C[C@@H](Oc3ccccn3)CO2)C1`?
Answer: Percent Effect [1]: 3.16%; Percent Effect [2]: -10.1%

Question: `COCC(C)N(C)C(=O)c1nc(S(C)(=O)=O)n2ccccc12` (configuration not stated) was tested. Which Percent Effect [1] did it give?
Answer: -0.433%

Question: And the Percent Effect [2]?
Answer: -13.2%

Question: With `Cc1c(I)cccc1C(=O)NCC1(CO)CC1` as the compound, how does the Percent Effect [1] read?
Answer: 0.747%

Question: What about the Percent Effect [2] of the same compound?
Answer: 0.906%

Question: With `CCn1nc(C)c(CCNC(=O)C2CCCN(C(=O)N(C)C)C2)c1C` (configuration not stated) as the compound, how does the Percent Effect [1] read?
Answer: -4.2%

Question: What about the Percent Effect [2] of the same compound?
Answer: 14.2%

Question: With `COCCN(C)C[C@@H]1CN(C(=O)c2ccoc2)C[C@@H]1CO` as the compound, how does the Percent Effect [1] read?
Answer: -4.07%

Question: And the Percent Effect [2]?
Answer: 15.1%

Question: `N#CC1(C(=O)Nc2ccc(OC(F)F)cc2)CCCC1` was tested. Which Percent Effect [1] did it give?
Answer: 3.4%

Question: And the Percent Effect [2]?
Answer: -2.03%

Question: How did the Percent Effect [1] turn out when `O=C1CC(c2ccccc2)C2(CCN(Cc3ccccn3)CC2)N1` (configuration not stated) was run?
Answer: 2.57%

Question: What about the Percent Effect [2] of the same compound?
Answer: -17.4%

Question: With `Cc1cc(C)n(-c2ccc(CNCc3ccc(OC(C)C)cc3)cn2)n1` as the compound, how does the Percent Effect [1] read?
Answer: -4.39%

Question: And the Percent Effect [2]?
Answer: 29.5%

Question: For `Cc1[nH]ncc1C(=O)N1CCN(CC(O)C(C)(C)C)CC1` (configuration not stated), which Percent Effect [1] is on record?
Answer: 0.878%

Question: And the Percent Effect [2]?
Answer: 0.313%

Question: For `O=C(NCc1csc(Br)c1)c1ccncc1`, which Percent Effect [1] is on record?
Answer: -0.335%

Question: And the Percent Effect [2]?
Answer: -44.3%

Question: How did the Percent Effect [1] turn out when `Cn1cc(CN2CC[C@@H]3[C@@H](CCC(=O)N3CCc3c[nH]cn3)C2)cn1` was run?
Answer: -1.44%

Question: What about the Percent Effect [2] of the same compound?
Answer: -37.6%

Question: For `CCOc1ncccc1NC(=O)N1CCc2ccccc2C1`, which Percent Effect [1] is on record?
Answer: 19.1%

Question: And the Percent Effect [2]?
Answer: 3.47%

Question: What does the source list for `CN(C)S(=O)(=O)N1CCN(c2ccnc(N3CCCC3)n2)CC1`?
Answer: Percent Effect [1]: -2.66%; Percent Effect [2]: -41.2%

Question: With `Cc1cc(CNC(=O)N2CCN(c3ccccc3)CC2)no1` as the compound, how does the Percent Effect [1] read?
Answer: 1.31%

Question: What about the Percent Effect [2] of the same compound?
Answer: -2.24%

Question: Which results are given for `Cc1cc(=O)[nH]c(NCCNC(=O)C(c2ccc(F)cc2)N(C)C)n1` (configuration not stated)?
Answer: Percent Effect [1]: -2.14%; Percent Effect [2]: -65.1%

Question: Which Percent Effect [1] does the source give for `Cc1ccc(N2CCCN(C(=O)C(C(C)C)n3cncn3)CC2)nn1` (configuration not stated) here?
Answer: -4.34%

Question: And the Percent Effect [2]?
Answer: -13.6%

Question: With `CCn1cnnc1CNC(=O)N1CCC(C(=O)NC)CC1` as the compound, how does the Percent Effect [1] read?
Answer: -8.1%

Question: And the Percent Effect [2]?
Answer: -16.1%

Question: `O=C(CCN1CCCC1C1CCCCC1)N1CCc2sccc2C1` (configuration not stated) was tested. Which Percent Effect [1] did it give?
Answer: 2.02%

Question: And the Percent Effect [2]?
Answer: 8.04%

Question: Which results are given for `O=C(CC1CC1)N1C[C@@H]2CCN(c3cnccn3)C[C@@H]2C1`?
Answer: Percent Effect [1]: -5.94%; Percent Effect [2]: -0.992%

Question: For `O=C(c1cccs1)N1C[C@H]2CC[C@@]3(N=C(c4ccccc4)NC3=O)[C@H]2C1`, which Percent Effect [1] is on record?
Answer: -3.42%

Question: What about the Percent Effect [2] of the same compound?
Answer: -42.8%

Question: With `NC(=O)c1nc(COc2ccc3c(c2)OCO3)no1` as the compound, how does the Percent Effect [1] read?
Answer: -0.145%

Question: And the Percent Effect [2]?
Answer: -76.3%

Question: How did the Percent Effect [1] turn out when `O=C(CCNc1ncccn1)N1CCCC(n2ccnc2)C1` (configuration not stated) was run?
Answer: 1.03%

Question: And the Percent Effect [2]?
Answer: -9.67%

Question: How did the Percent Effect [1] turn out when `COc1cccc2ccn(CCC(=O)N3CCCC(C(=O)O)C3)c12` (configuration not stated) was run?
Answer: 9.22%

Question: And the Percent Effect [2]?
Answer: -2.31%

Question: Which results are given for `CN(C)C(=O)CO[C@@H]1CC[C@H]2[C@H]1OCCN2C(=O)C1CCOCC1`?
Answer: Percent Effect [1]: -1.59%; Percent Effect [2]: -10.1%
